# According to the supplement of paper PMC11732987, “Enantioselective OTUD7B fragment discovery through chemoproteomics screening and high-throughput optimisation” (Communications Chemistry, 2025):
# A number with no mark means an inactive call.
# Tests used:
# Test in all cases: log2 ratio of Biotin-Ahx-Ub-VS probe labelling (fragment/DMSO); higher = less target engagement (more negative = stronger competition), active = hit call of the paper (q ≤ 0.05, log2 ratio ≤ -1)
# Conditions in all cases: compound concentration: 200 uM; treatment time: 3 h
# [1] = molecular target: T1, ALG13 (UniProt Q9NP73)
# T1 sequence (whole entry): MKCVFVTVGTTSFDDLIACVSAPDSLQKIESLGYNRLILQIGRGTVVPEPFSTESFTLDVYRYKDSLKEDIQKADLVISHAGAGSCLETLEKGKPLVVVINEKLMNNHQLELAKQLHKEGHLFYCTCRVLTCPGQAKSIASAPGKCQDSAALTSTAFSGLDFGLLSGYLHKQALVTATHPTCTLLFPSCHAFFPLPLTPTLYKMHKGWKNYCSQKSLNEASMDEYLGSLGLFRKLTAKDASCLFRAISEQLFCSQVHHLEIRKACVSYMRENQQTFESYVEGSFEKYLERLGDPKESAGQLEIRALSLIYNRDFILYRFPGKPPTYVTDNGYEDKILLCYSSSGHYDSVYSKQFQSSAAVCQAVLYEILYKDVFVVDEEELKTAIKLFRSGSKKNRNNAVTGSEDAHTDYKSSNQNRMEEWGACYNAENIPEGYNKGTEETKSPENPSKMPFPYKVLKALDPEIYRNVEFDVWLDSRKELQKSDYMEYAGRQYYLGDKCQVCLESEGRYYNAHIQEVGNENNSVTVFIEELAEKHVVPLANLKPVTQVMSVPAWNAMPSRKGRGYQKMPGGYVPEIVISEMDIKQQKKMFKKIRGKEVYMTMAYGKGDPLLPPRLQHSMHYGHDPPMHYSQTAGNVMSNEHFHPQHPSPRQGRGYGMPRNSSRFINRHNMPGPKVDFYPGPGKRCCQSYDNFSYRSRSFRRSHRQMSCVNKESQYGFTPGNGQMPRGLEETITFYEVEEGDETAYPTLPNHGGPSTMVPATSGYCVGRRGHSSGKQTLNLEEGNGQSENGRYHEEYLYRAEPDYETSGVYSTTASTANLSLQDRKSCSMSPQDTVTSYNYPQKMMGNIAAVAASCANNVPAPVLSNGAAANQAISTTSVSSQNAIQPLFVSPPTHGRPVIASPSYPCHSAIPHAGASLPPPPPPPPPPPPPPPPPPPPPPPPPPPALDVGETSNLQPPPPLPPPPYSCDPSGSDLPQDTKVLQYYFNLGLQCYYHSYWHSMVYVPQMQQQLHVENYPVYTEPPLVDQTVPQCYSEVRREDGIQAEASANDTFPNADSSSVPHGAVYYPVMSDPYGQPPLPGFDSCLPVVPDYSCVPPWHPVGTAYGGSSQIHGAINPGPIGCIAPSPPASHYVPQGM
# Summary of the method: (§1)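 Using Biotin-Ahx-Ub-VS at 0.5 µM final for 1 h, DUBs were labelled in HEK293T lysate (495 µg per sample) that had first been treated in triplicate with fragment at 200 µM or vehicle for 3 h. NeutrAvidin enrichment, LysC and trypsin digestion and diaPASEF LC-MS/MS followed. Spectronaut label-free quantities were global-median-normalised. Values are average log2 fragment/vehicle ratios by unpaired t-test, using proteins with ≥2 unique peptides.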
# [2] = molecular target: ATXN3 (UniProt P54252)
# Sequence of ATXN3 (P54252 whole entry): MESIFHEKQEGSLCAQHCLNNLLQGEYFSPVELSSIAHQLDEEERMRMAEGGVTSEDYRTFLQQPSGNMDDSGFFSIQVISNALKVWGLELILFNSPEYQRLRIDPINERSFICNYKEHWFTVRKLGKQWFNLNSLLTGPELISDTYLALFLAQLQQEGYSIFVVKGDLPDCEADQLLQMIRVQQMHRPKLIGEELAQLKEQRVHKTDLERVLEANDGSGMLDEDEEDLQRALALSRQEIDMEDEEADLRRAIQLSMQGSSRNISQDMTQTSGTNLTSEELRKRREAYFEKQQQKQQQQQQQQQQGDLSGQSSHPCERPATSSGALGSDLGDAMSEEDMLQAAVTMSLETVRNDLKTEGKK
# Summary of the method: as §1
# [3] = molecular target: T2, BAP1 (UniProt Q92560)
# T2 sequence (whole entry): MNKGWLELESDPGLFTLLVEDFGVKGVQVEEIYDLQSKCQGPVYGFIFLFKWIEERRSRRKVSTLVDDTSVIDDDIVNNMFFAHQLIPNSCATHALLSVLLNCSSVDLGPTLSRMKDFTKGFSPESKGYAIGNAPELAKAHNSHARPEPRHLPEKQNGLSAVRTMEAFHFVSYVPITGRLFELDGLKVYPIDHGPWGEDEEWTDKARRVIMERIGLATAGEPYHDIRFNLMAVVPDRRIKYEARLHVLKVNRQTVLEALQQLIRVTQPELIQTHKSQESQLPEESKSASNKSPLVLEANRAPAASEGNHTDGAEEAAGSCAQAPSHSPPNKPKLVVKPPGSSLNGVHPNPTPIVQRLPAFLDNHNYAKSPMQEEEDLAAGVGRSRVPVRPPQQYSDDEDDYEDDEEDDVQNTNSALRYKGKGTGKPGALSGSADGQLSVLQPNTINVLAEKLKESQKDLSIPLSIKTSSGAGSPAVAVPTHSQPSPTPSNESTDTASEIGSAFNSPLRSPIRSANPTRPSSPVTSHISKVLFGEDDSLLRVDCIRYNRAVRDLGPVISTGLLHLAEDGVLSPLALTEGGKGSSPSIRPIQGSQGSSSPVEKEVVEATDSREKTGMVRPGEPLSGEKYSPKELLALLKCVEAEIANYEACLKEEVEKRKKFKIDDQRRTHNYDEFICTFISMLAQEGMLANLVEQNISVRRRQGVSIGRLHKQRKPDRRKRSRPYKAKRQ
# Summary of the method: as §1
# [4] = molecular target: EIF3F (UniProt O00303)
# Sequence of EIF3F (O00303 whole entry): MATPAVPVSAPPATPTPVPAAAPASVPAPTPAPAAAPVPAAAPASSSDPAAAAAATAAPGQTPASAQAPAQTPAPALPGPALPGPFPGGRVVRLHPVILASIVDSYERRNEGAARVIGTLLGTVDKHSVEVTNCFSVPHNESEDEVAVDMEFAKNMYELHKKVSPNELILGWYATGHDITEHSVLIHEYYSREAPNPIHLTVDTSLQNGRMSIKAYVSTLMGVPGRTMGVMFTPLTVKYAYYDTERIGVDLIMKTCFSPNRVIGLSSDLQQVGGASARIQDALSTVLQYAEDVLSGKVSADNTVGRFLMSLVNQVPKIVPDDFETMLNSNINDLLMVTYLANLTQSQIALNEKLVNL
# Summary of the method: as §1
# [5] = molecular target: EIF3H (UniProt O15372)
# Sequence of EIF3H (O15372 whole entry): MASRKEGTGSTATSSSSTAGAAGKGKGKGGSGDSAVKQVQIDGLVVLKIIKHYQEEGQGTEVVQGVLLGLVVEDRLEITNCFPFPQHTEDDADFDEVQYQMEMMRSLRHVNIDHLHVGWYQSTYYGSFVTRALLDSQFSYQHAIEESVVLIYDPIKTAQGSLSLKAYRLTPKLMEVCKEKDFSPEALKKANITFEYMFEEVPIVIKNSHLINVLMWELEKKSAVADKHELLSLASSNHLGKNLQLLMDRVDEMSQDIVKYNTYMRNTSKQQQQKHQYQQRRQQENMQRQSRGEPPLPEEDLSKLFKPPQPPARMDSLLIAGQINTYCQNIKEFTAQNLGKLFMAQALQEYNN
# Summary of the method: as §1
# [6] = molecular target: T3, FAM105A (UniProt Q9NUU6)
# T3 sequence (whole entry): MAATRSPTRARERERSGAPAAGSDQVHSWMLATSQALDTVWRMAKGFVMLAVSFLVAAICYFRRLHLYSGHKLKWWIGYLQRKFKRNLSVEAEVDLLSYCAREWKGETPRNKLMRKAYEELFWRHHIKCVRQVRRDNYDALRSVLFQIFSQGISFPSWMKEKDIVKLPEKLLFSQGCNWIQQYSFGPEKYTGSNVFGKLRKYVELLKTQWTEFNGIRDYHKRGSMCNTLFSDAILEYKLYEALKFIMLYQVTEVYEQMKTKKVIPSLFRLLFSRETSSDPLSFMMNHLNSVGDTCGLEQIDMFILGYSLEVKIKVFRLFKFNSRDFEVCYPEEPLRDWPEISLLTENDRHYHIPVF
# Summary of the method: as §1
# [7] = molecular target: OTUB1 (UniProt Q96FW1)
# Sequence of OTUB1 (Q96FW1 whole entry): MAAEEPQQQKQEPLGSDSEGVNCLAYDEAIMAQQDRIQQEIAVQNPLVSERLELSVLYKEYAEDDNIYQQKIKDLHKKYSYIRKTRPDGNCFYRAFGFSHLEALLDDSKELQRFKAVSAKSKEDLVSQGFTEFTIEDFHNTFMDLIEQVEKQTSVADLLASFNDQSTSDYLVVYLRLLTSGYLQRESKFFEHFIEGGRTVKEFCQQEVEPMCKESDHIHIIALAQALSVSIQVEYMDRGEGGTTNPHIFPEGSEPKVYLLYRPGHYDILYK
# Summary of the method: as §1
# [8] = molecular target: T4, OTUD4 (UniProt Q01804)
# T4 sequence (whole entry): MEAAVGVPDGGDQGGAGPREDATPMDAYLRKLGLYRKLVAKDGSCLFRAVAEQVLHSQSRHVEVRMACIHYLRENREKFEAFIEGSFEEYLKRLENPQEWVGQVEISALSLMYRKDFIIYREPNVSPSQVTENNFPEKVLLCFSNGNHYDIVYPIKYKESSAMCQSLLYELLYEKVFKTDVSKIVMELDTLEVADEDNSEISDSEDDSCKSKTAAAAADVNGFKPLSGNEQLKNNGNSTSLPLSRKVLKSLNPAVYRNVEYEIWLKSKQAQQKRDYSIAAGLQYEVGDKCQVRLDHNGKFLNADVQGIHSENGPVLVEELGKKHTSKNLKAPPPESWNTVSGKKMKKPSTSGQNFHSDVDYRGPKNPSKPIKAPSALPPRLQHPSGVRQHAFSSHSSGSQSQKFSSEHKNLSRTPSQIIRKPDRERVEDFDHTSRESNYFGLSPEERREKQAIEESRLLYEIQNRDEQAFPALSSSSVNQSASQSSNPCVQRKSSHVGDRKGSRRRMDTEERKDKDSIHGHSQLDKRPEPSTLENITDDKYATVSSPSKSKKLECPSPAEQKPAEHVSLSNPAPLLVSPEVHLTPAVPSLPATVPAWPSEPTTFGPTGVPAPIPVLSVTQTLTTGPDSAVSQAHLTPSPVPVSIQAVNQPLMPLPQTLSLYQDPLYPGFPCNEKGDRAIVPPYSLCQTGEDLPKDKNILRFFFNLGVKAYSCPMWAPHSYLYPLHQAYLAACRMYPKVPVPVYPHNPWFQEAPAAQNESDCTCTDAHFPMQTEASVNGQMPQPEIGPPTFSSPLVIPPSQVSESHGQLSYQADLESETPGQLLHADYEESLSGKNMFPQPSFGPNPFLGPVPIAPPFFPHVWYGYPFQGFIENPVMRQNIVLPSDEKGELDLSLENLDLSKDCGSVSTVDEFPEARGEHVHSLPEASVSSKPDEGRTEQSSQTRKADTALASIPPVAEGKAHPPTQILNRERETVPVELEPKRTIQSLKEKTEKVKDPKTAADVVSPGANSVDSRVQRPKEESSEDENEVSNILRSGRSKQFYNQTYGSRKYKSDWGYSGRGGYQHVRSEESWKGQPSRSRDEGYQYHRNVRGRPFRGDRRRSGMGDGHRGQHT
# Summary of the method: as §1
# [9] = molecular target: T5, OTUD5 (UniProt Q96G74)
# T5 sequence (whole entry): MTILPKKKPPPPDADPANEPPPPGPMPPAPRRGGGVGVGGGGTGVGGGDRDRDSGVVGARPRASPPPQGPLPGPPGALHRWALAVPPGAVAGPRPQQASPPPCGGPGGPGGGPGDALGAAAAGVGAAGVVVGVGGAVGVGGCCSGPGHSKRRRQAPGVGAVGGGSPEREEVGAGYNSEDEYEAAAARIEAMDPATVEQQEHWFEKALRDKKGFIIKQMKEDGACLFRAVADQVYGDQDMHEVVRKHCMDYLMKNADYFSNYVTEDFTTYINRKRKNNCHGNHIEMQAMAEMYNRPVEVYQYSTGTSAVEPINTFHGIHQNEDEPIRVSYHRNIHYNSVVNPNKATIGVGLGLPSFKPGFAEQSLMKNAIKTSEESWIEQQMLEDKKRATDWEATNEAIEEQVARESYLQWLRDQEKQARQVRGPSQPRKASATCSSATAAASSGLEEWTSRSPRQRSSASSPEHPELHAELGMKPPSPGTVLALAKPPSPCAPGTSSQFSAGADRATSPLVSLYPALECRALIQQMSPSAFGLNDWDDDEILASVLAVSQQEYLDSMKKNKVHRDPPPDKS
# Summary of the method: as §1
structure (smiles),measurement,setting,value
O=C(CCl)NC1CCN(C(=O)C2CCCCC2)CC1,log2 ratio of Biotin-Ahx-Ub-VS probe labelling,[1],-0.358
same,log2 ratio of Biotin-Ahx-Ub-VS probe labelling,[2],-0.103
same,log2 ratio of Biotin-Ahx-Ub-VS probe labelling,[3],-1.71 (active)
same,log2 ratio of Biotin-Ahx-Ub-VS probe labelling,[4],-0.569
same,log2 ratio of Biotin-Ahx-Ub-VS probe labelling,[5],0.155
same,log2 ratio of Biotin-Ahx-Ub-VS probe labelling,[6],-0.0528
same,log2 ratio of Biotin-Ahx-Ub-VS probe labelling,[7],-0.0801
same,log2 ratio of Biotin-Ahx-Ub-VS probe labelling,[8],0.0192
same,log2 ratio of Biotin-Ahx-Ub-VS probe labelling,[9],-0.0926
